Screening results (PubChem BioAssay)
Shown are actives, neighbours in structure and some others; about 3.1% of the full set was active somewhere.
Mac1 fbg enh = CD11b/CD18-fibrinogen binding enhancement | P05107+P11215 | K562 CD11b/CD18 adhesion to fibrinogen, ATPlite luminescence | activation, % at 10 µM | 93,000 compounds, 0.07% hits;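 active = 10 µM primary screen giving 50% or more activity, confirmed by 40% or more on retest at that dose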
ERa coact inh = ER-alpha (human) coactivator binding inhibition. P03372. TR-FRET ER-alpha LBD / SRC-1 peptide, estradiol-bound. inhibition, % at 25.6 µM. 86,000 compounds, 1.7% hits. AID 629; in the data active = inhibition above about 50%;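 note: 0% = receptor plus peptide control and 100% = peptide only without receptor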
ERa SRC1 pot = enhances coactivator binding to human estrogen receptor alpha; P03372; TR-FRET ERalpha-LBD/SRC-Cy5 coactivator binding, 2 h; 100 = basal binding, no effect; coactivator binding (% of control), % at 25.6 µM; 86,000 compounds, 1.3% hits; AID 639; in the data active = activity above about 200%;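 note: binding measured in presence of low estradiol as agonist stimulus; 0% = peptide alone without receptor and 100% = receptor with peptide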
ERb SRC1 inh = ER-beta (human) coactivator binding inhibition; Q92731; TR-FRET ER-beta LBD / SRC1-Cy5 peptide binding; receptor agonist-loaded with 1 µM estradiol; inhibition, % at 25.6 µM; 86,000 compounds, 1.3% hits;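 active = compounds whose percent inhibition of the receptor-coactivator binding signal exceeds about 50% in the single-dose screen, limit read from the data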;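 note: 0% = receptor plus peptide wells without compound and 100% = peptide-only wells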
Target sequence (Q92731 whole entry, looked up, the tested form may be a part): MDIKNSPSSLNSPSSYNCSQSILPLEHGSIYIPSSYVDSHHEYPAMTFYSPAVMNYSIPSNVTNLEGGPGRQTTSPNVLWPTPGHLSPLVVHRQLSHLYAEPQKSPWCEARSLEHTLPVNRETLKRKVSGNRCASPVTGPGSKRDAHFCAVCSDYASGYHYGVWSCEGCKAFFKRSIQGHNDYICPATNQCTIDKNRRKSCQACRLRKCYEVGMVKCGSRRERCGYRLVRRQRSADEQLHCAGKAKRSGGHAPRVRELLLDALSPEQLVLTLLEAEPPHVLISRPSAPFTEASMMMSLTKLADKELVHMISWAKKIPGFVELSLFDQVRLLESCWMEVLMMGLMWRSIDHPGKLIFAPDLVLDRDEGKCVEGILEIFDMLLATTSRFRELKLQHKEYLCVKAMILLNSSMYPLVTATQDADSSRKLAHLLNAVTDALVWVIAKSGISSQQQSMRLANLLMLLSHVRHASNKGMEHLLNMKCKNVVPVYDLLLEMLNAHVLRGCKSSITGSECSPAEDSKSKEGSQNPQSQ
Mac1 fbg inh = CD11b/CD18-fibrinogen binding inhibition | 93,000 compounds, 0.54% hits | inhibition, % at 10 µM | K562 CD11b/CD18 adhesion to fibrinogen, ATPlite luminescence; Mn2+ added to activate the integrin | P05107+P11215;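 active = primary inhibition of 50% or more at 10 µM, then 40% or more on retest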
The depositor's hits bear a star; . = not tested or not shown; ! = not active in a repeat; [ ] = another dose, or the depositor's remark.

SMILES | Mac1 fbg enh | ERa coact inh | ERa SRC1 pot | ERb SRC1 inh | Mac1 fbg inh
Cc1sc2c(=O)n3c(nc2c1C(=O)NC1CCCCC1)CCCCC3 | -3.3 | -1.2 | 105.5 | 5.2 | 0.5
Cc1ccccc1-c1cc2c(nn1)-c1ccccc1C2=O | -1.8 | -3.1 | 80.5 | 0.1 | -10.9
COc1ccc(CNC(=O)c2cc3c(=O)n4ccccc4nc3n(Cc3cccnc3)c2=N)cc1 | 15.0 | 78.2*[fluorescence artefact?] | 52.6 | 41.8 | -5.4
Cc1ccc(C(=O)ONc2ccc(N=O)cc2)cc1 | -8.3 | . | . | . | 87.0
COc1cccc(-c2csc3nnc(SCC(=O)c4ccc(NC(C)=O)cc4)n23)c1 | 28.7 | 32.4 | 223.7* | 7.5 | -0.5
O=C(COC(=O)CC1CCCC1)Nc1cc2c(cc1Cl)C(=O)c1ccccc1C2=O | -0.8 | 51.9* | 62.5 | 46.4 | -19.3
O=C(O)C1Nc2c(O)cccc2C2C=CCC12 (centres undefined) | 72.8 | 98.7*[fluorescence artefact?] | -5.7 | 99.1*[fluorescence artefact?] | -10.7
N/C(Cc1ccc([N+](=O)[O-])cc1)=N\OC(=O)c1ccc2ccccc2c1 | -3.3 | 50.2* | 119.5 | 19.7 | 13.0
CCCOc1ccc(Br)cc1CSC(=N)N | -7.0 | . | . | . | 101.6*
O=C(NC(=S)Nc1ccc(Oc2ccccc2)cc1)c1ccc(Cl)cc1 | -9.1 | . | . | . | 78.0*
O=c1cc(-c2ccccc2)c2c([nH]1)CCCC2 | . | -2.8 | 98.2 | -6.5 | .
Cc1nc2ccc(-c3nc4cc(N)ccc4o3)cc2[nH]1 | 21.4 | 11.3 | 71.6 | 14.6 | 4.9
O=C(O)[C@@H](c1ccccc1)N1Cc2ccccc2C1=O | -1.6 | -17.5 | 597.4*[fluorescence artefact?] | 17.1 | 6.2
Cc1csc(SCC(=O)c2c(N)n(CC(C)C)c(=O)n(C)c2=O)n1 | -2.3 | -11.1 | 108.6 | -2.4 | 6.1
COc1ccc(Br)cc1/C(C)=N/NC1=NCCN1 | -5.5 | 32.3 | 97.2 | -4.0 | 74.4*
COc1cc(/C=C/C(=O)CC(=O)/C=C/c2ccc(O)c(OC)c2)ccc1O | . | 37.5 | 33.4 | 59.5*[fluorescence artefact?] | .
COC(=O)Cc1csc(N)n1 | -0.2 | -4.2 | 109.0 | 63.0*![fluorescence artefact?] | -6.1
O=C(O)CSc1nnnn1-c1ccc2c(c1)OCCO2 | -3.5 | . | . | . | -0.3
CC(=O)Nc1ccccc1-c1nc2ccccc2nc1OCC(=O)c1ccc2ccccc2c1 | -5.4 | . | . | . | 5.3
CCC(Cc1ccccc1)NC(=O)C1CCC(CNc2c(N3CCCC3)c(=O)c2=O)CC1 (centres undefined) | -1.3 | -2.7 | 106.5 | -7.3 | -0.6
O=C(CSc1nc2c(cnn2-c2ccccc2)c(=O)[nH]1)c1ccc(Cl)cc1 | . | 13.8 | 329.2* | 8.5 | .
CN(C1CCCCC1)S(=O)(=O)c1ccc(S(=O)(=O)N2CCN(CCC#N)CC2)cc1 | 14.5 | -8.0 | 112.8 | 53.8* | -10.4
O=C(/C=C1\NCC2c3ccccc3CCN2C1=O)c1ccccc1 (centres undefined) | 1.4 | . | . | . | -10.5
COc1ccccc1C(=O)N1CCN(c2ccccn2)CC1 | . | 1.0 | 113.9 | -2.4 | .
N#Cc1ccccc1Cn1c(=O)n(Cc2ccc(C(=O)NCc3ccco3)cc2)c(=O)c2ccccc21 | . | 82.1*[fluorescence artefact?] | 172.5 | 48.2 | .
SMILES | Mac1 fbg enh | ERa coact inh | ERa SRC1 pot | ERb SRC1 inh | Mac1 fbg inh
Cc1cc(C)c(C(=O)CC2(O)C(=O)Nc3ccccc32)cc1C (centres undefined) | 6.5 | 14.3 | 97.1 | 11.9 | -27.8
O=C(N/N=C/c1cccc([N+](=O)[O-])c1)C1CC(=O)N(c2ccc(F)cc2)C1 (centres undefined) | -6.3 | . | . | . | -1.6
COC(=O)c1cc(NC(=O)CC2SC(=Nc3ccccc3)N(CCc3c[nH]c4ccccc34)C2=O)cc(C(=O)OC)c1 (centres undefined) | 7.0 | . | . | . | -6.0
COc1ccc(OC)c(S(=O)(=O)N2CCCCCC2)c1 | -1.6 | -2.1 | 108.9 | -7.6 | 1.2
CCOC(=O)c1c(NC(=S)NC(=O)c2cnn(CC)c2)sc2c1CCC(C)C2 (centres undefined) | 157.2* | . | . | . | 4.7
COc1ccc(Cn2c(=O)[nH]c3cc(C(=O)NCc4ccc5c(c4)OCO5)ccc3c2=O)cc1 | . | 50.6* | 131.3 | 23.4 | .
O=C(NNC(=O)C1CCCCC1)C(=O)NC1CCCCC1 | -4.6 | . | . | . | 14.5
